# Reference: paper PMC11062922 (Nature Chemical Biology, 2023)
# Where two headings read alike, the source gives them in different places.
# Assays:
# AURKB = conditions: read-out: apparent Kd, n = 1
# CDKL5 = conditions: read-out: apparent Kd, n = 1
# [1] = compound concentrations:100 nM and 1000 nM (sheet 'Lestaurtinib' of Supplementary Table 1),run:Lestaurtinib_02438_R3,Plate:MR008
# [2] = compound concentrations:100 nM and 1000 nM (sheet 'Lestaurtinib' of Supplementary Table 1),run:Lestaurtinib_02443_R2,Plate:MR009
# [3] = compound concentrations:100 nM and 1000 nM (sheet 'Lestaurtinib' of Supplementary Table 1),run:Lestaurtinib_02473_R1,Plate:MR010
# [4] = compound concentrations:100 nM and 1000 nM (sheet 'Lestaurtinib' of Supplementary Table 1),run:Lestaurtinib_02487_R1,Plate:MR012
# [5] = compound concentrations:100 nM and 1000 nM (sheet 'Lestaurtinib' of Supplementary Table 1),run:Lestaurtinib_02487_R2,Plate:MR012
# [6] = compound concentrations:100 nM and 1000 nM (sheet 'Lestaurtinib' of Supplementary Table 1),run:Lestaurtinib_02566_R1,Plate:MR014
# [7] = compound concentrations:100 nM and 1000 nM (sheet 'Lestaurtinib' of Supplementary Table 1),run:Lestaurtinib_02572_R1,Plate:MR015
substance,measurement,setting,value
Lestaurtinib,potency estimated from few doses,AURKB; [1],161 nM
same,potency estimated from few doses,"AURKB; compound concentrations:100 nM and 1000 nM (sheet 'Lestaurtinib' of Supplementary Table 1),run:Lestaurtinib_02443_R1,Plate:MR009",193 nM
same,potency estimated from few doses,AURKB; [2],260 nM
same,potency estimated from few doses,AURKB; [3],144 nM
same,potency estimated from few doses,AURKB; [4],224 nM
same,potency estimated from few doses,AURKB; [5],219 nM
same,potency estimated from few doses,"AURKB; compound concentrations:100 nM and 1000 nM (sheet 'Lestaurtinib' of Supplementary Table 1),run:Lestaurtinib_02496_R2,Plate:MR013",115 nM
same,potency estimated from few doses,AURKB; [6],273 nM
same,potency estimated from few doses,"AURKB; compound concentrations:100 nM and 1000 nM (sheet 'Lestaurtinib' of Supplementary Table 1),run:Lestaurtinib_02566_R2,Plate:MR014",297 nM
same,potency estimated from few doses,AURKB; [7],271 nM
same,potency estimated from few doses,"AURKB; compound concentrations:100 nM and 1000 nM (sheet 'Lestaurtinib' of Supplementary Table 1),run:Lestaurtinib_02572_R3,Plate:MR015",151 nM
same,potency estimated from few doses,"AURKB; compound concentrations:100 nM and 1000 nM (sheet 'Lestaurtinib' of Supplementary Table 1),run:Lestaurtinib_02577_R1,Plate:MR016",239 nM
same,potency estimated from few doses,"AURKB; compound concentrations:100 nM and 1000 nM (sheet 'Lestaurtinib' of Supplementary Table 1),run:Lestaurtinib_02584_R1,Plate:MR017",236 nM
same,potency estimated from few doses,"AURKB; compound concentrations:100 nM and 1000 nM (sheet 'Lestaurtinib' of Supplementary Table 1),run:Lestaurtinib_02584_R2,Plate:MR017",271 nM
same,potency estimated from few doses,"AURKB; compound concentrations:100 nM and 1000 nM (sheet 'Lestaurtinib' of Supplementary Table 1),run:Lestaurtinib_02584_R3,Plate:MR017",237 nM
same,potency estimated from few doses,"AURKB; compound concentrations:100 nM and 1000 nM (sheet 'Lestaurtinib' of Supplementary Table 1),run:Lestaurtinib_02601_R2,Plate:MR018",240 nM
same,potency estimated from few doses,"AURKB; compound concentrations:100 nM and 1000 nM (sheet 'Lestaurtinib' of Supplementary Table 1),run:Lestaurtinib_02606_R1,Plate:MR019",271 nM
same,potency estimated from few doses,"AURKB; compound concentrations:100 nM and 1000 nM (sheet 'Lestaurtinib' of Supplementary Table 1),run:Lestaurtinib_02624_R1,Plate:MR020",259 nM
same,potency estimated from few doses,"AURKB; compound concentrations:100 nM and 1000 nM (sheet 'Lestaurtinib' of Supplementary Table 1),run:Lestaurtinib_02624_R2,Plate:MR020",278 nM
same,potency estimated from few doses,"AURKB; compound concentrations:100 nM and 1000 nM (sheet 'Lestaurtinib' of Supplementary Table 1),run:Lestaurtinib_02624_R3,Plate:MR020",260 nM
same,potency estimated from few doses,"AURKB; compound concentrations:100 nM and 1000 nM (sheet 'Lestaurtinib' of Supplementary Table 1),run:Lestaurtinib_02724_R1,Plate:MR021",414 nM
same,potency estimated from few doses,"AURKB; compound concentrations:100 nM and 1000 nM (sheet 'Lestaurtinib' of Supplementary Table 1),run:Lestaurtinib_02724_R2,Plate:MR021",253 nM
same,potency estimated from few doses,"AURKB; compound concentrations:100 nM and 1000 nM (sheet 'Lestaurtinib' of Supplementary Table 1),run:Lestaurtinib_02724_R3,Plate:MR021",80.5 nM
same,potency estimated from few doses,"AURKB; compound concentrations:100 nM and 1000 nM (sheet 'Lestaurtinib' of Supplementary Table 1),run:Lestaurtinib_02741_R1,Plate:MR023",289 nM
same,potency estimated from few doses,"AURKB; compound concentrations:100 nM and 1000 nM (sheet 'Lestaurtinib' of Supplementary Table 1),run:Lestaurtinib_02741_R2,Plate:MR023",259 nM
same,potency estimated from few doses,"AURKB; compound concentrations:100 nM and 1000 nM (sheet 'Lestaurtinib' of Supplementary Table 1),run:Lestaurtinib_02748_R1,Plate:MR024",229 nM
same,potency estimated from few doses,"AURKB; compound concentrations:100 nM and 1000 nM (sheet 'Lestaurtinib' of Supplementary Table 1),run:Lestaurtinib_02748_R2,Plate:MR024",286 nM
same,potency estimated from few doses,"AURKB; compound concentrations:100 nM and 1000 nM (sheet 'Lestaurtinib' of Supplementary Table 1),run:Lestaurtinib_02752_R1,Plate:MR025",290 nM
same,potency estimated from few doses,"AURKB; compound concentrations:100 nM and 1000 nM (sheet 'Lestaurtinib' of Supplementary Table 1),run:Lestaurtinib_02765_R1,Plate:MR026",275 nM
same,potency estimated from few doses,"AURKB; compound concentrations:100 nM and 1000 nM (sheet 'Lestaurtinib' of Supplementary Table 1),run:Lestaurtinib_02765_R3,Plate:MR026",350 nM
same,potency estimated from few doses,"AURKB; compound concentrations:100 nM and 1000 nM (sheet 'Lestaurtinib' of Supplementary Table 1),run:Lestaurtinib_02766_R2,Plate:MR027",95.3 nM
same,potency estimated from few doses,"AURKB; compound concentrations:100 nM and 1000 nM (sheet 'Lestaurtinib' of Supplementary Table 1),run:Lestaurtinib_02768_R1,Plate:MR028",151 nM
same,potency estimated from few doses,"AURKB; compound concentrations:100 nM and 1000 nM (sheet 'Lestaurtinib' of Supplementary Table 1),run:Lestaurtinib_02768_R2,Plate:MR028",146 nM
same,potency estimated from few doses,"AURKB; compound concentrations:100 nM and 1000 nM (sheet 'Lestaurtinib' of Supplementary Table 1),run:Lestaurtinib_02768_R3,Plate:MR028",169 nM
same,potency estimated from few doses,"AURKB; compound concentrations:100 nM and 1000 nM (sheet 'Lestaurtinib' of Supplementary Table 1),run:Lestaurtinib_02795_R2,Plate:MR022",132 nM
same,potency estimated from few doses,"AURKB; compound concentrations:100 nM and 1000 nM (sheet 'Lestaurtinib' of Supplementary Table 1),run:Lestaurtinib_02795_R3,Plate:MR022",269 nM
same,potency estimated from few doses,"AURKB; compound concentrations:100 nM and 1000 nM (sheet 'Lestaurtinib' of Supplementary Table 1),run:Lestaurtinib_02802_R2,Plate:MR029",144 nM
same,potency estimated from few doses,"AURKB; compound concentrations:100 nM and 1000 nM (sheet 'Lestaurtinib' of Supplementary Table 1),run:Lestaurtinib_02802_R3,Plate:MR029",83.6 nM
same,potency estimated from few doses,"AURKB; compound concentrations:100 nM and 1000 nM (sheet 'Lestaurtinib' of Supplementary Table 1),run:Lestaurtinib_02896_R3,Plate:MR030",218 nM
same,potency estimated from few doses,"AURKB; compound concentrations:100 nM and 1000 nM (sheet 'Lestaurtinib' of Supplementary Table 1),run:Lestaurtinib_03172_R1,Plate:MR031",146 nM
same,potency estimated from few doses,"AURKB; compound concentrations:100 nM and 1000 nM (sheet 'Lestaurtinib' of Supplementary Table 1),run:Lestaurtinib_03172_R3,Plate:MR031",290 nM
same,potency estimated from few doses,"AURKB; compound concentrations:100 nM and 1000 nM (sheet 'Lestaurtinib' of Supplementary Table 1),run:Lestaurtinib_03252_R2,Plate:MR032",136 nM
same,potency estimated from few doses,"AURKB; compound concentrations:100 nM and 1000 nM (sheet 'Lestaurtinib' of Supplementary Table 1),run:Lestaurtinib_03260_R2,Plate:MR033",243 nM
same,potency estimated from few doses,"CDKL5; compound concentrations:100 nM and 1000 nM (sheet 'Lestaurtinib' of Supplementary Table 1),run:Lestaurtinib_02339_R1,Plate:MR001",72.5 nM
same,potency estimated from few doses,"CDKL5; compound concentrations:100 nM and 1000 nM (sheet 'Lestaurtinib' of Supplementary Table 1),run:Lestaurtinib_02339_R2,Plate:MR001",37.7 nM
same,potency estimated from few doses,"CDKL5; compound concentrations:100 nM and 1000 nM (sheet 'Lestaurtinib' of Supplementary Table 1),run:Lestaurtinib_02364_R1,Plate:MR002",5.84 nM
same,potency estimated from few doses,"CDKL5; compound concentrations:100 nM and 1000 nM (sheet 'Lestaurtinib' of Supplementary Table 1),run:Lestaurtinib_02364_R3,Plate:MR002",158 nM
same,potency estimated from few doses,"CDKL5; compound concentrations:100 nM and 1000 nM (sheet 'Lestaurtinib' of Supplementary Table 1),run:Lestaurtinib_02367_R2,Plate:MR003",373 nM
same,potency estimated from few doses,"CDKL5; compound concentrations:100 nM and 1000 nM (sheet 'Lestaurtinib' of Supplementary Table 1),run:Lestaurtinib_02367_R3,Plate:MR003",37.9 nM
same,potency estimated from few doses,"CDKL5; compound concentrations:100 nM and 1000 nM (sheet 'Lestaurtinib' of Supplementary Table 1),run:Lestaurtinib_02381_R1,Plate:MR004",135 nM
same,potency estimated from few doses,"CDKL5; compound concentrations:100 nM and 1000 nM (sheet 'Lestaurtinib' of Supplementary Table 1),run:Lestaurtinib_02381_R2,Plate:MR004",149 nM
same,potency estimated from few doses,"CDKL5; compound concentrations:100 nM and 1000 nM (sheet 'Lestaurtinib' of Supplementary Table 1),run:Lestaurtinib_02381_R3,Plate:MR004",269 nM
same,potency estimated from few doses,"CDKL5; compound concentrations:100 nM and 1000 nM (sheet 'Lestaurtinib' of Supplementary Table 1),run:Lestaurtinib_02407_R1,Plate:MR005",43.6 nM
same,potency estimated from few doses,"CDKL5; compound concentrations:100 nM and 1000 nM (sheet 'Lestaurtinib' of Supplementary Table 1),run:Lestaurtinib_02407_R2,Plate:MR005",167 nM
same,potency estimated from few doses,"CDKL5; compound concentrations:100 nM and 1000 nM (sheet 'Lestaurtinib' of Supplementary Table 1),run:Lestaurtinib_02437_R1,Plate:MR007",32 nM
same,potency estimated from few doses,"CDKL5; compound concentrations:100 nM and 1000 nM (sheet 'Lestaurtinib' of Supplementary Table 1),run:Lestaurtinib_02437_R2,Plate:MR007",113 nM
same,potency estimated from few doses,"CDKL5; compound concentrations:100 nM and 1000 nM (sheet 'Lestaurtinib' of Supplementary Table 1),run:Lestaurtinib_02437_R3,Plate:MR007",2.19 nM
same,potency estimated from few doses,"CDKL5; compound concentrations:100 nM and 1000 nM (sheet 'Lestaurtinib' of Supplementary Table 1),run:Lestaurtinib_02438_R1,Plate:MR008",8.7 nM
same,potency estimated from few doses,"CDKL5; compound concentrations:100 nM and 1000 nM (sheet 'Lestaurtinib' of Supplementary Table 1),run:Lestaurtinib_02438_R2,Plate:MR008",181 nM
same,potency estimated from few doses,CDKL5; [1],176 nM
same,potency estimated from few doses,CDKL5; [2],27.1 nM
same,potency estimated from few doses,"CDKL5; compound concentrations:100 nM and 1000 nM (sheet 'Lestaurtinib' of Supplementary Table 1),run:Lestaurtinib_02443_R3,Plate:MR009",41.7 nM
same,potency estimated from few doses,CDKL5; [3],70.4 nM
same,potency estimated from few doses,"CDKL5; compound concentrations:100 nM and 1000 nM (sheet 'Lestaurtinib' of Supplementary Table 1),run:Lestaurtinib_02473_R3,Plate:MR010",212 nM
same,potency estimated from few doses,"CDKL5; compound concentrations:100 nM and 1000 nM (sheet 'Lestaurtinib' of Supplementary Table 1),run:Lestaurtinib_02482_R1,Plate:MR011",33.6 nM
same,potency estimated from few doses,"CDKL5; compound concentrations:100 nM and 1000 nM (sheet 'Lestaurtinib' of Supplementary Table 1),run:Lestaurtinib_02482_R2,Plate:MR011",27.4 nM
same,potency estimated from few doses,CDKL5; [4],190 nM
same,potency estimated from few doses,CDKL5; [5],449 nM
same,potency estimated from few doses,"CDKL5; compound concentrations:100 nM and 1000 nM (sheet 'Lestaurtinib' of Supplementary Table 1),run:Lestaurtinib_02496_R1,Plate:MR013",14.9 nM
same,potency estimated from few doses,CDKL5; [6],298 nM
same,potency estimated from few doses,"CDKL5; compound concentrations:100 nM and 1000 nM (sheet 'Lestaurtinib' of Supplementary Table 1),run:Lestaurtinib_02566_R3,Plate:MR014",21.2 nM
same,potency estimated from few doses,CDKL5; [7],389 nM
